Experimental data reported in PubChem BioAssay AID435019 (Southern Research Specialized Biocontainment Screening …, 2010).
Screen size: about 2,300 compounds; about 1,200 (52%) were called active. The rule behind the calls is not given here. So high a share suggests a set chosen from earlier hits. The list shows a part of the results. Results with a measured potency or affinity are listed apart.

Test: mammalian cell cytotoxicity, dose response, cytotoxicity control for M. tuberculosis inhibitor project (AID 435019);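 note: lower values mean fewer viable cells so more cytotoxicity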
Settings: cytotoxicity counter-screen; series mostly up to 40 µM

Structure (SMILES)	outcome
COC(=O)CSc1nnc(-c2sc3cc(OC)ccc3c2Cl)n1C	inactive
CNC(=O)COC(=O)c1ccc(-c2nc3ccccc3s2)s1	inactive
COc1ccc(COC(=O)CCNC(=O)c2ccc(Cl)cc2)cc1	inactive
CNC(=O)c1csc(-c2ccc(Cl)cc2)n1	inactive
C/C(=N\Nc1ccc(Cl)c(Cl)c1)c1ccc(-n2ccnc2)cc1	inactive
CNc1ncnc2c1ncn2[C@@H]1O[C@H](CO)[C@@H](O)[C@H]1O	inactive
O=C(CCSc1ccccn1)c1ccccc1	inactive
O=C(OCC#CCSc1nnc(-c2cccc3ccccc23)o1)c1cccs1	inactive
O=C(CCC(=O)NC1CCCCCCC1)Nc1nnc(C(F)(F)F)s1	inactive
CCOc1ccc(NC(=S)NC23CN4CN(CN(C4)C2)C3)cc1	inactive
COc1ccc(S(=O)(=O)N(C)CC(=O)NCCCn2ccnc2)cc1Cl	inactive
CCCOc1ccc(N2CC(C(=O)Nc3ccccn3)CC2=O)cc1 (configuration not stated)	inactive
Nc1ccc(S(=O)(=O)Nc2cnc3ccccc3n2)cc1	inactive
CCOc1ccc(N2C(=O)CS/C2=C(\C(Cl)=C(Cl)Cl)[N+](=O)[O-])cc1	inactive
COc1ccc(C(=O)Cn2nc(CNc3ccc(Br)cc3)[n+]3c2CCCCC3)cc1	inactive
CCc1nnc(NS(=O)(=O)c2ccc(N/C=C\C(=O)c3cccc(OC)c3)cc2)s1	inactive
COc1ccc(C2CC2/C(C)=N/OC(=O)c2ccc(F)cc2)cc1 (configuration not stated)	inactive
CCCCCC(=O)Nc1cccc2ccccc12	inactive
COc1cc(N=Nc2ccc3ccccc3c2)ccc1O	inactive
CCOc1cccc2cc(C(=O)Nc3nccs3)c(=O)oc12	inactive
O=C(O)Cc1cnc[nH]1	inactive
O=C(CCl)c1ccc2c(c1)CCN2C(=O)C1CCCCC1	inactive
COc1ccccc1/C=C/C1=NC(=C\C=C/c2ccccc2)/C(=O)O1	inactive
C(=C\c1ccccc1)/C=N/Nc1nc2ccccc2s1	inactive

Structure (SMILES)	outcome
COc1ccc(C2CC(=O)C3=C(C2)NC(C)=C(C#N)C3c2ccc(N(C)C)cc2)cc1 (configuration not stated)	inactive
CCOc1ccc(N=CC2=C(O)CC(c3ccco3)CC2=O)cc1 (configuration not stated)	inactive
CCCCCCc1cc2cc(C(=O)NCc3ccccc3)c(=N)oc2cc1O	inactive
Nc1c(C(=O)Nc2ccc(Br)cc2)sc2nc(-c3ccco3)ccc12	inactive
Cc1ccc(NC2Sc3ccccc3NC2=O)cc1Cl (configuration not stated)	inactive
O=C(C[n+]1ccccc1)NNc1ccccc1	inactive
Cc1ccc(NC(=O)COC(=O)c2ccc(=O)n(Cc3ccccc3)n2)cc1F	inactive
CN(C)C(=O)c1ccc(NC(=O)COC(=O)c2cc3c(s2)CCCCC3)cc1	inactive
COc1ccc(C(=O)COC(=O)[C@H](C)Nc2ccc(C(F)(F)F)cc2[N+](=O)[O-])cc1	inactive
COC(=O)c1ccc(Cn2cc(C(F)(F)F)cc([N+](=O)[O-])c2=O)cc1	inactive
CCOC(=O)CSc1nsc(SCC(=O)OCC)c1C#N	inactive
CCOc1ccc(N=c2scc(-c3ccccc3)n2CCO)cc1	inactive
Oc1ccc2cc(Br)ccc2c1CN1CCCC1	inactive
CSc1cc(-c2ccncc2)nc(-c2ccc(Cl)cc2)c1	inactive
Cc1ccnc(NC(=O)CCc2c[nH]c3ccccc23)c1	inactive
Cn1ccc(=Nc2ccc(NC(=O)c3ccc(N=c4ccn(C)c5ccc([N+](=O)[O-])cc45)cc3)cc2)cc1	inactive
COc1ccc(-c2nnc(SCC(=O)N3CCc4ccccc4C3)o2)cc1	inactive
CCOC(=O)C1CCCN(c2ncnc3c2cnn3-c2ccc(OC)cc2)C1 (configuration not stated)	inactive
CCOC(=O)N1CCN=C1SCc1ccc(C(F)(F)F)cc1	inactive
COc1ccc(-c2nnc(NC(=O)c3ccc([N+](=O)[O-])o3)o2)c(OC)c1	inactive
O=[N+]([O-])c1ccc(-n2cnc3ccccc32)c([N+](=O)[O-])c1	inactive
Cc1ccc(S(=O)(=O)N(C)c2ccc(OCC(=O)OCc3ccc(C#N)cc3)cc2)cc1	inactive
CC(/C=C/c1ccccc1)=N\NC(N)=S	inactive
CC1CCC/C(=N\NC(=S)Nc2ccccc2)C1 (configuration not stated)	inactive

Structure (SMILES)	outcome
O=C(OCCN1C(=O)c2ccccc2C1=O)c1cc2ccccc2o1	inactive
CCN(CC)S(=O)(=O)c1ccc(/C=C/C(=O)OCC#N)cc1	inactive
Cc1ccnc(N2CCC(C(=O)Nc3cccc(C(F)(F)F)c3)CC2)n1	inactive
CCOC(=O)c1c(/N=C/N(C)C)sc(/C=N/Nc2ccccc2)c1-c1ccccc1Cl	inactive
CCOC(=O)NNc1ccccc1	inactive
COC(=O)C1C2c3ccccc3OC1(C)N=c1s/c(=C/c3cnn(C)c3C)c(=O)n12 (configuration not stated)	inactive
CCc1cc2c(=O)c(-c3cnn(-c4ccccc4)c3)c(C)oc2c(CN2CCCCC2)c1O	inactive
CC(NC(=O)c1ccccc1Br)C1CC2CCC1C2 (configuration not stated)	inactive
O=C(OCc1nc2ccccc2s1)c1ccc(Br)o1	inactive
Cc1cc(/C=C/C(=O)O)c(C)n1-c1ccc(Cl)cc1	inactive
CNc1cccccc1=S	inactive
NC(=O)CSc1nnc(COc2ccc3ccccc3c2)o1	inactive
COc1ccc2c(c1)CCc1c(C(=O)Nc3c(C)n(C)n(-c4ccccc4)c3=O)noc1-2	inactive
Cc1c(O)c(=O)n(-c2ccccc2)n1C	inactive
CC(C)(C)c1ccc(C(=O)CSc2n[nH]c(=O)[nH]c2=O)cc1	inactive
Cc1ccccc1Cn1ccc(=NCc2ccccc2)cc1	inactive
CC(=O)n1cc(/C=C2/N=C(c3ccccc3)OC2=O)c2ccccc21	inactive
O=C(CN1CCCCC1)Nc1nnc(-c2ccc([N+](=O)[O-])cc2)s1	inactive
Cc1ccc(NC(=O)Cc2ccc(-c3ccccc3)cc2)nc1	inactive
CSc1cccc(NC(=O)CCS(=O)(=O)c2cccc3nonc23)c1	inactive
COC(=O)c1ccc(-n2cnc3ccccc32)nc1	inactive
COc1ccc(N2CCN(C(=O)c3ccc(CNc4c(N5CCOCC5)c(=O)c4=O)cc3)CC2)cc1	inactive
CN(C)c1ccc(/C=C2\N=C(C(C)(C)C)OC2=O)cc1	inactive
CCC(C)N1CCC2(CC1)N=c1c(c3c4c5c(C)c(O)c3c(O)c1=NC(=O)C(C)=CC=C[C@H](C)[C@H](O)[C@@H](C)[C@@H](O)[C@@H](C)[C@H](OC(C)=O)[C@H](C)[C@@H](OC)C=CO[C@@](C)(O5)C4=O)N2 (some centres not stated)	inactive
